Sampled rows, rich in hits. Any-hit rate of the full collection: about 0.93%.
CIT2-GFP yeast – modulators of CIT2-GFP expression in yeast, primary screen, S. cerevisiae, GFP fusion, multiplex flow cytometry, MLPCN library | S. cerevisiae CIT2-GFP strain, 3 h; 100 means same as DMSO wells | GFP response vs DMSO, % at 10 µM | hit rate 0.065% among 320,000;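 active = GFP response relative to DMSO above a set limit, near the screen mean plus 3 SD, cut at about 150% in these data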;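 also: ratio of well median GFP fluorescence to mean of DMSO wells on the plate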
LAP4 TOR yeast – modulators of LAP4-GFP expression in yeast, primary screen, S. cerevisiae, multiplex flow cytometry, MLPCN library; hit rate 0.34% among 320,000; AID 2023, 2009; GFP response vs DMSO, % at 10 µM; 3 h; median GFP as percent of DMSO wells;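 active = GFP response vs DMSO above a set limit, about the screen mean plus 3 SD, cut at about 150% in these data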
AGP1 TOR yeast – modulators of AGP1-GFP expression in yeast TOR pathway, primary screen, cell-based, multiplex flow cytometry, S. cerevisiae, MLPCN library | 3 h; GFP as percent of DMSO wells | GFP response vs DMSO, % at 10 µM | hit rate 0.02% among 320,000 | AID 2066, 2009;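 active = GFP response relative to DMSO above a set limit, near screen average plus 3 SD, cut at about 150% in these data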;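 also: median GFP channel fluorescence of the gated AGP1 strain per well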
RPL19A TOR yeast – RPL19A-GFP expression modulators in yeast, primary screen, cell-based, S. cerevisiae, multiplex flow cytometry, MLPCN; S. cerevisiae RPL19A-GFP strain, 3 h; hits give low values; percent response vs DMSO, % at 10 µM; hit rate 0.3% among 330,000; AID 2025, 2009;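 active = percent response vs DMSO below 50%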;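 also: median channel GFP fluorescence of the barcoded RPL19A-GFP strain; ratio of sample median GFP to plate DMSO average so 100% = DMSO; lower means less RPL19A-GFP as with rapamycin TOR inhibition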
MEP2-GFP yeast – modulators of MEP2-GFP levels in yeast, primary screen, S. cerevisiae, multiplex flow cytometry, MLPCN library | S. cerevisiae MEP2-GFP strain, 3 h; 100% = DMSO control level | GFP response vs DMSO, % at 10 µM | hit rate 0.51% among 330,000 | AID 2016, 2009;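 active = GFP response versus DMSO above a set limit, roughly screen mean plus 3 SD, cut at about 180% in these data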;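 also: median GFP fluorescence of the barcode-gated MEP2-GFP cells per well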
LAP4-GFP pick2 – LAP4-GFP expression modulators in yeast, confirmation, cell-based, second cherry pick, flow cytometry. shares compounds with LAP4 TOR yeast. S. cerevisiae LAP4-GFP strain, 3 h. GFP response vs DMSO, % at 10 µM. hit rate 20% among 590. AID 2621, 2010;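 active = GFP signal as percent of the solvent control above about 150%, meaning raised reporter expression, limit read from the data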;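 also: ratio of well median GFP fluorescence to plate DMSO mean so 100% = DMSO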
MEP2-GFP pick2 – modulators of MEP2-GFP levels in yeast, confirmation, S. cerevisiae, flow cytometry GFP, second cherry picks | shares compounds with LAP4 TOR yeast | S. cerevisiae MEP2-GFP strain, 3 h | GFP response vs DMSO, % at 10 µM | hit rate 10% among 590;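 active = GFP signal above 150% of the solvent control wells, that is a rise of more than half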;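 also: median channel GFP fluorescence of all gated yeast cells per well; ratio of median GFP to plate DMSO average so 100% = DMSO level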
RPL19A-GFP pick2 – RPL19A-GFP modulators in TOR pathway yeast, confirmation, cell-based, S. cerevisiae, flow cytometry, second cherry pick | shares compounds with LAP4 TOR yeast | S. cerevisiae RPL19A-GFP strain, 3 h; hits give low values; 100% means same as DMSO wells | GFP response vs DMSO, % at 10 µM | hit rate 3% among 590 | AID 2623, 2010;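 active = under 65% GFP response relative to DMSO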;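 also: median GFP channel fluorescence per well over the all cells gate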
CIT2 GFP CP2 – modulators of CIT2-GFP expression in yeast, confirmation, flow cytometry, second cherry pick, single plex; S. cerevisiae CIT2-GFP strain, 3 h; DMSO control wells read 100%; shares compounds with LAP4 TOR yeast; hit rate 8% among 590; GFP response vs DMSO, % at 10 µM;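 active = GFP response vs DMSO above about 150%, limit read from the data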;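 also: median green fluorescence per well over all gated yeast cells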
AGP1-GFP pick2 – AGP1-GFP expression modulators, hit retest, confirmation, cell-based, flow cytometry, S. cerevisiae, cherry pick set 2. percent response vs DMSO, % at 10 µM. S. cerevisiae AGP1-GFP strain, 3 h. 590 tested, under 10 active. AID 2643, 2010. shares compounds with LAP4 TOR yeast;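 active = over 150 percent of DMSO response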;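 also: median GFP channel fluorescence over all cells without mother daughter split; sample median GFP divided by mean DMSO control so 100% equals DMSO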
s288c autofluor – compound autofluorescence in yeast s288c, dose response, artefact control for yeast TOR pathway GFP screen, s288c strain. 610 tested, under 10 active. shares compounds with LAP4 TOR yeast. AID 2757, 2010. fluorescence change (kMESF span) at 33 µM. S. cerevisiae s288c, 520 nm autofluorescence, flow cytometry, 3 h; hits give high values; zero means same as solvent-only cells;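 active = fluorescence span over the dose series, or activity score, above about 33, limit read from the data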
Yeast autofl DR – autofluorescence of compounds in yeast s288c, dose response, artefact control for yeast TOR pathway GFP screen, primary hits, KU SAR, s288c parental | shares compounds with LAP4 TOR yeast | S. cerevisiae s288c parental, compound autofluorescence, flow cytometry, 3 h | fluorescence change (span) at 33 µM | 110 tested, under 10 active | AID 488829, 2010;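 active = fluorescence change span, or the activity score built from it, above 25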
TORC1 bypass – wild-type yeast growth inhibition sparing TORC1 bypass cells, mechanism study for yeast TOR pathway GFP screen, BY4741 wild type, TORC1 bypass strain | growth rating (0-3) at 30 µM | S. cerevisiae BY4741 spot growth rating, 48-72 h; hits give low values | 120 tested, under 10 active | shares compounds with LAP4 TOR yeast | AID 504456, 2011;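 active = growth rating at most 1 for wild type yeast while the TORC1 bypass strain still grows fully, rated 3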
* hit, by the source's call; / = no result given.

SMILES	CIT2-GFP yeast	LAP4 TOR yeast	AGP1 TOR yeast	RPL19A TOR yeast	MEP2-GFP yeast	LAP4-GFP pick2	MEP2-GFP pick2	RPL19A-GFP pick2	CIT2 GFP CP2	AGP1-GFP pick2	s288c autofluor	others
CC(Oc1ccccc1F)c1nnc(SCC(=O)NCc2ccc3c(c2)OCO3)o1 (stereo not given)	92	85	90	89	100	/	/	/	/	/	/
CS(=O)(=O)c1nc(-c2ccccc2)cc(C(F)(F)F)n1	80	160*	111	86	142	/	/	/	/	/	0.51
C=CCn1c(C)c(/C=C/c2cc[n+](C)cc2)c2ccccc21	241*	171*	117	129	286*	/	/	/	/	/	5.1
Cc1cccc(CN2C(=O)/C(=C\c3ccc(C(=O)NCCCN4CCN(C)CC4)cc3)Oc3ccccc32)c1	71	164*	82	91	90	135	105	89	102	92	/
CCN1/C(=C/c2ccc3cc(C)ccc3[n+]2CC)Sc2ccc3sccc3c21	366*	300*	124	90	588*	/	/	/	/	/	8.8
CCOCCCNC(=O)CN1CCN(S(=O)(=O)c2ccc3c(c2)CCC3)CC1	94	89	94	94	93	/	/	/	/	/	/
CC1=C/C(=N\OS(=O)(=O)c2ccccc2)C(C(C)C)=CC1=O	60	191*	75	86	92	172*	157*	96	117	75	1.1
O=C(O)C1Sc2[nH]c(=O)sc2C2c3cc(Br)ccc3OC(=O)C12 (stereo not given)	101	151*	90	99	112	/	/	/	/	/	3.3
COc1ccc(C(=O)/C=C2/c3ccccc3CC(C)(C)N2C)cc1OC	101	92	93	99	103	/	/	/	/	/	/
O=C(CCNC(=O)N1CCn2c1nc1ccccc12)NCc1ccc(F)cc1	100	85	17	60	119	101	105	100	101	97	/
Cc1ccc(/C=C/C(=O)c2ccccc2)cc1	107	111	114	114	103	/	/	/	/	/	/
COc1ccc(N2CCN(C(=O)c3ccc(Br)cc3)CC2)c([N+](=O)[O-])c1	72	199*	122	90	99	/	/	/	/	/	2.3
O=C1OCCC1Sc1nnc(-c2ccco2)o1 (stereo not given)	102	113	108	98	102	/	/	/	/	/	/
COc1cccc(/C=C2\C(=O)N(c3cccc(C)c3)C(=O)c3ccccc32)c1	74	154*	94	96	96	/	/	/	/	/	0
Cc1ccc(C(=O)NCC(=O)Nc2ccc(S(=O)(=O)Nc3cc(C)nc(C)n3)cc2)cc1	96	153*	101	85	104	100	98	101	103	98	/
CC(=O)n1cc(C(C[N+](=O)[O-])SCCN)c2ccccc21 (stereo not given)	76	226*	78	93	87	183*	164*	98	127	104	1.5
CSc1ccc(Cl)c(C(=O)NNC(=O)c2cccs2)c1	96	98	94	99	105	/	/	/	/	/	/
CNc1nc(N)c([N+](=O)[O-])c(Nc2ccc(Cl)cc2)n1	/	/	/	/	/	/	/	/	/	/	/	Yeast autofl DR=0.05;TORC1 bypass=3
Cc1csc(SCC(=O)Nc2cc(S(=O)(=O)N(C)C)ccc2C)n1	105	104	105	101	99	/	/	/	/	/	/
CCN(C(=O)COC(=O)/C=C/c1c(C)nn(Cc2ccc(C)cc2)c1C)C1CCS(=O)(=O)C1 (stereo not given)	87	94	96	88	97	/	/	/	/	/	/
O=C(COC(=O)c1ccccc1C(=O)OCC(=O)NCCc1c[nH]c2ccccc12)NCCc1c[nH]c2ccccc12	131	155*	96	97	95	102	98	97	102	99	/
COCCNc1nc(N)c([N+](=O)[O-])c(NCC2CCCO2)n1 (stereo not given)	99	93	98	99	96	/	/	/	/	/	/
COC(=O)c1ccc(CNC(=O)c2ccc(OCC(=O)N3CCOCC3)c(OC)c2)cc1	96	103	105	100	103	/	/	/	/	/	/
Cc1ccc(O)c(C(=O)CC(=O)c2ccccc2Cl)c1	69	74	51	51	111	104	102	99	109	97	/
Cc1ccccc1[C@]1(C)ON(c2ccccc2C(F)(F)F)C1=O	81	122	81	95	81	117	102	104	114	102	0.4
COCCN(C(=O)COC(=O)c1cc2ccccc2cc1O)c1c(N)n(Cc2ccccc2)c(=O)[nH]c1=O	94	92	91	87	93	/	/	/	/	/	/
Cc1ccccc1NC(=O)CC(=O)c1ccccc1	101	92	94	100	108	105	111	102	100	100	/
Cc1ccc(C(=O)NNC(=S)NC(=O)COc2ccccc2)cc1	97	275*	91	101	130	/	/	/	/	/	-5.3	Yeast autofl DR=0.68;TORC1 bypass=3
CC(=O)Nc1ccc(S(=O)(=O)NCCc2cn3nc(C)c(C)nc3n2)cc1	96	97	104	97	93	/	/	/	/	/	/
Cc1ccc(/C=C2\C(=O)ON=C2c2ccccc2)o1	60	105	71	96	102	/	/	/	/	/	/

Screening results deposited in PubChem by NMMLSC.
